Most compounds without a hit are left out; they make up all but 21% or so of the library.
TDP1 cell noCPT – qHTS for Inhibitors of human tyrosyl-DNA phosphodiesterase 1 (TDP1): qHTS in cells in absence of CPT | Potency, µM (highest dose often 46.2 µM), inactives show at the top dose activity change, negative = growth inhibition, actives largely listed as inhibitors | DT40 Tdp1-/- hTDP1 cells, no CPT, ATP luminescence, 48 h | actives 15% (n = 420,000); note: potency is the fitted concentration of half-maximal effect; nearly all actives have a fitted effect of over 55% in size
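DT40 Tdp1-/-;hTDP1 cells, no CPT (DMSO vehicle only), 400 cells/well; compounds pin-transferred; ≥48 hr, 37 °C; CellTiter-Glo 30 min RT dark, luminescence read.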
DT40 TDP1 CPT – growth inhibition of DT40 Tdp1-/-;hTDP1 cells with camptothecin (screen for TDP1 inhibitors); chicken DT40 Tdp1-/-;hTDP1 cells + 20 nM CPT, ATP luminescence, 48 h; Potency, µM (doses to about 46.2 µM), for inactives: top-dose activity change, negative = growth inhibition, usual class: inhibitors; actives 12% (n = 420,000); AID 686979; note: potency is the fitted concentration of half-maximal effect; nearly all actives have a fitted effect of over 55% in size
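Chicken DT40 Tdp1-/- cells stably complemented with human TDP1 were seeded at 400 cells/well in medium containing 20 nM camptothecin, exposed to pin-transferred compounds, and grown at 37 °C for at least 48 hr. Viability was read as ATP luminescence.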
IL-1B inflam inh – inflammasome signaling inhibition, IL-1 beta readout. THP-1 LPS/ATP IL-1B secretion, AlphaLISA, 16 h; active compounds read low. actives 4.7% (n = 360,000). activity change, % at 57.5 µM; in the data active = activity change below about -50%; inconclusive = mostly about -30% to -49%
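THP-1 cells pretreated 1 hr with compounds (up to 57.5 uM final), then stimulated with LPS (250 ng/mL final) plus ATP (1.25 mM final); secreted IL-1B measured by AlphaLISA after 16 hr, decreased signal indicating inhibition.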
Gal4-VP16 FLuc – counter-screen for ROR gamma inhibitors: Gal4-VP16 reporter. actives 3.5% (n = 310,000). Potency, µM (top dose mostly 53.6 µM), inactives show top-dose activity, negative = inhibition, hits mostly inhibitors. Drosophila S2 Gal4-VP16 UAS-luciferase, luminescence, 20 h;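 note: Gal4-VP16 expression switched on by copper sulfate through the metallothionein promoter; potency is the fitted concentration of half-maximal effect; nearly all actives have a fitted effect of over 50% in size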
RORgamma inh – ROR gamma (mouse) transcription inhibition. actives 5.4% (n = 310,000). Potency, µM (highest dose often 53.6 µM), for the others: at the top dose activity change, negative = inhibition, most hits filed as inhibitors. AID 2551. P51450. Drosophila S2 Gal4-RORgamma UAS-luciferase reporter, 20 h; note: potency is the fitted concentration of half-maximal effect; nearly all actives have a fitted effect of over 60% in size
Target sequence (P51450 whole entry, looked up, the tested form may be a part): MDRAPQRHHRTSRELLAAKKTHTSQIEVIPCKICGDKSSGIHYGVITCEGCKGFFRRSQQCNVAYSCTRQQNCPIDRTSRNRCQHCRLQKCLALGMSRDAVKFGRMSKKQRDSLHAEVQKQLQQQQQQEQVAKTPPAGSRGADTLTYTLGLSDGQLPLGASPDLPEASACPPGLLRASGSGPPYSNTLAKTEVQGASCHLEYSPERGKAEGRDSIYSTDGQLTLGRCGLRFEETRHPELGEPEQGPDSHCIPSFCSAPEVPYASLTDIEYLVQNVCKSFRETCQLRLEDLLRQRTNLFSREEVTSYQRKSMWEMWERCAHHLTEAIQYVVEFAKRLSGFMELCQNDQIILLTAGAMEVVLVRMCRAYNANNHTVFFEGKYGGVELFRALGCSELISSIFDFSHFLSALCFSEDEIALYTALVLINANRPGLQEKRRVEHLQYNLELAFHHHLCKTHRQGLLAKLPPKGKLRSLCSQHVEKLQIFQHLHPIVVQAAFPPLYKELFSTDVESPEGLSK
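Using a luciferase readout, inhibitors were identified by reduced reporter activity in Drosophila cells coexpressing a copper-inducible Gal4–ROR gamma fusion and UAS-driven Photinus luciferase, incubated 20 hr after 700 uM copper sulfate.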
ELG1 DNA repair – blocks ELG1-dependent DNA repair in HEK293T cells | HEK293T ELG1-luciferase reporter, luminescence, 16 h; DNA damage induced by 5-fluorouridine | Potency, µM (top dose mostly 46.1 µM), for inactives: at the highest dose activity change, negative = inhibition, hits mostly inhibitors | actives 2.3% (n = 330,000); note: potency is the fitted concentration of half-maximal effect; nearly all actives have a fitted effect of over 55% in size
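Luminescence from the luciferase reporter, measured 30 min after ONE-Glo reagent at room temperature, was the read-out. Beforehand, 2,000 cells per well were exposed for 16 hr at 37 °C to 5-fluorouridine together with compound or vehicle.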
The depositor's hits bear a star; ? = inconclusive; . = not tested or not shown; [ ] = another dose, or the depositor's remark. Unless noted, calls come from the whole dose curve; as a rule, active = well fitted curve in the direction sought with a large enough effect; inconclusive = small, poorly fitted or top-dose-only effect, or another doubt; inactive = no such curve, though single readings can be large; an effect the other way counts as inactive or inconclusive. % is set by controls: 0 for no effect and ±100 for the full control effect.

SMILES	TDP1 cell noCPT	DT40 TDP1 CPT	IL-1B inflam inh	Gal4-VP16 FLuc	RORgamma inh	ELG1 DNA repair
Cc1cccc(C(=O)Nc2cccc(-c3cnc4ccccc4n3)c2)c1	?	?	20	-17%	24%	21%
C/C(=N\NC(=O)c1ccc(Cl)cc1)c1ccc(Br)s1	10µM*	12µM*	-28	1.1µM*	0.35µM*	?
CC1Oc2ccccc2C=C1/C=N\NC(=O)c1cccnc1 (stereo not given)	-27%	-12%	14	16%	9%	?
Cc1cc(C)c(C)c(S(=O)(=O)N2CCNC(=O)C2)c1C	2%	9%	-8	.	.	.
O=S(=O)(CCSc1nc2ccccc2o1)c1nc2ccccc2s1	3.7µM*	4.1µM*	-99*	?	?	?
COC(=O)/C(=C1\OC(=O)C(c2ccccc2)C1=O)c1ccccc1 (stereo not given)	-1%	0%	.	0%	?	.
COc1cccc(Cn2c(=O)c(-c3cc(F)cc(F)c3)nc3cnc(N4CCNCC4)nc32)c1	?	?	.	?	2.8µM*	.
CCn1c2ccccc2c2cc(CN3CCN(Cc4ccc(OC)c(OC)c4)CC3)ccc21	23µM*	18µM*	.	.	.	.
CCOc1ccc(NC(=O)NCc2ccc3c(c2)CCN3C(C)=O)cc1	-7%	-17%	.	.	.	.
O=C(c1ccc(C(F)(F)F)cc1)C1CCCN(C(=O)CCc2ccncc2)C1 (stereo not given)	6.5µM*	8.2µM*	-5	1%	?	?
O=c1cc(-c2ccncc2)oc2ccccc12	?	-30%	-77*	-3%	-16%	9.2µM*
O=S1(=O)C[C@@H](N2CCN(c3ccccn3)CC2)[C@H](COCc2ccccc2)N1	-12%	-6%	54	.	.	.
N=c1sccn1CC(=O)Nc1cccc(Oc2ccccc2)c1	22µM*	?	-22	4%	30%	4%
CCN(CC(=O)Nc1ccc(N2CCOCC2)cc1)Cc1nc2ccccc2c(=O)[nH]1	?	-2%	-13	13µM*	4µM*	?
COCCOc1cc(NC(=O)c2cccc(OC)c2)c(Cl)cc1Cl	?	-7%	3	-7%	43%	0%
CC(=O)C1=C(C)NC(SCC(N)=O)=C(C#N)C1C (stereo not given)	-20%	-29%	0	15%	-6%	-8%
COc1ccc(-n2ccc(-c3nn(-c4cccc(C(F)(F)F)c4)ccc3=O)n2)cc1	18µM*	?	-13	0%	0%	8.2µM*
CCc1ccc(C(=O)CC2(O)C(=O)N(CCc3ccccc3)c3ccc(Cl)cc32)cc1 (stereo not given)	16µM*	18µM*	.	.	.	.
COc1ccc(-c2nnc(CSc3nc4ccccc4c(=O)n3C)o2)cc1OC	21µM*	15µM*	-11	7%	0%	?
CCN(CC)c1ccc(/C=C(/C#N)c2nc3ccc(C)cc3[nH]2)c(OC(C)C)c1	21µM*	15µM*	?	-3%	-26%	?
Cc1cc(C(=O)N2CC=C(c3ccccc3)CC2)c2ccccc2n1	0.92µM*	0.58µM*	-3	.	.	?
CN(C)C(=O)/C(=C\c1cccc(Oc2ccccc2)c1)NC(=O)c1ccccc1	?	16µM*	-9	-8%	15%	-12%
CCOc1ccc(/C=N/NC(=O)c2cc(-c3ccccc3)nc3ccccc23)cc1O	?	?	29	-17%	41%	-16%
S=C1NCN(Cc2cccnc2)CN1c1cccc(Cl)c1	-24%	-9%	30	3%	-12%	-15%
CC(Oc1ccc(Cl)cc1Cl)c1nc(-c2ccc(NC(=O)c3cccnc3)cc2)no1 (stereo not given)	5.8µM*	5.8µM*	-12	?	?	?
SMILES	TDP1 cell noCPT	DT40 TDP1 CPT	IL-1B inflam inh	Gal4-VP16 FLuc	RORgamma inh	ELG1 DNA repair
Cc1sc2ncnc(N3CCC(C(=O)Nc4ccc(Cl)cc4Cl)CC3)c2c1C	18µM*	?	14	.	.	-3%
COc1cc(CNc2ccc3[nH]c(=O)[nH]c3c2)ccc1OCC(=O)NC(C)(C)C	?	?	-16	-2%	24%	-5%
Cc1cc(C2C(=O)NC(=O)C2=O)c(C)cc1Br (stereo not given)	-9%	-11%	-5	.	.	.
CC12C=C(/C=C/c3ccccc3)C(C)(C1)C(c1ccccc1)CC2=O (stereo not given)	.	.	.	-15%[10 µM]	11%[10 µM]	.
CN1CC(=O)N(CC(=O)Nc2ccc(N3CCOCC3)cc2)C1=O	-21%	4%	27	.	.	8%
COCCNC(=O)CN1CCC(NC(=O)c2ccco2)CC1	4%	-9%	-10	?	13µM*	3%
CC(CC(=O)N(C)CC(=O)Nc1ccc(N2CCOCC2)cc1)c1ccccc1 (stereo not given)	-1%	12%	-7	.	.	-6%
CCOC(=O)c1c(CN2CCN(CCO)CC2)n(C)c2cc(Br)c(OC)cc12	?	?	-12	-4%	-34%	11%
CC1CCN(C(=S)NC(=O)c2ccc(F)cc2)CC1	?	?	-4	.	.	11%
CCOC(=O)C1=C(C)N=C2SC(C(=O)OC)=CC(=O)N2C1c1ccc(OC)cc1 (stereo not given)	?	?	-17	?	1.8µM*	?
C/C(=N/NC(=O)CNc1ccc(C)cc1)c1ccc(Br)s1	18µM*	18µM*	-1	1%	4%	?
Cc1ccc(C(=O)Nc2nnc(-c3ccco3)o2)cc1	23µM*	23µM*	-4	?	?	?
COc1cccc(OC)c1C(=O)Nc1ccc(N2CCN(C(=O)c3cccs3)CC2)cc1	?	-23%	0	.	.	-11%
Cc1ncsc1CCOC(=O)C12CC3CC(CC(C3)C1)C2	-27%	-24%	8	0%	-33%	-3%
CCNC(=S)N(Cc1ccco1)Cc1cc2cc3c(cc2[nH]c1=O)OCCO3	?	?	46	4%	?	?
O=C(Cn1cc(C(=S)N2CCOCC2)c2ccccc21)N1CCOCC1	-19%	-10%	5	1%	0%	.
